# Laboratory results published in PubChem BioAssay (NCI).
# About 83,000 compounds went through this panel and 20% of them were active in at least one assay; those are over-represented in the sample as a whole.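 Each cell line was grown in a 96-well plate and treated with one concentration of compound for 48 hours. Values below 10 were considered active.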 Active and inactive are the calls of the source.
# Test system: MDA-MB-468 breast
# Assay: NCI-60 one-dose screen, 48 h (100 = growth as untreated, 0 = no growth, -100 = all killed)
# Settings: 10 µM unless noted
row,Structure (SMILES),growth
1,N#Cc1nc(-c2ccccc2)oc1N1CC[C@@H](CO)C1,95.2% (inactive)
2,CCCCCCCCCCCCCCCC1=NCC[N+]1(CCO)CCO,55.2% (inactive)
3,COc1ccc(-c2nocc2-c2cccs2)cc1,97% (inactive)
4,Clc1ccc(Nc2ccnc(N3CCN(c4ccnc5cc(Cl)ccc45)CC3)n2)cc1,39.4% (inactive)
5,CN1CCN(Cc2ccc(NC(=O)c3cncc(C#Cc4c(N)ncc5ccccc45)c3)cc2C(F)(F)F)CC1,-71.6% (active)
6,COC(=O)c1cc(-c2ccc(Cl)c(Cl)c2)[nH]c(=O)c1C#N,99.6% (inactive)
7,c1ccc2nc(-c3ccc4ccccc4n3)ccc2c1,78.9% (inactive)
8,N#Cc1cnc2ccc(-c3cnc4[nH]ncc4c3)cc2c1N1CCc2cc(F)c(Cl)cc21,-19.8% (active)
9,Oc1ccc(Cl)cc1-c1cc(-c2ccc(Cl)cc2)n[nH]1,8.55% (active)
10,Cc1ccc(S(=O)(=O)Oc2ccc3sc4cccc(NCCN(C)C)c4c(=O)c3c2)cc1,-91.7% (active)
11,COc1ccc(-n2nnc(C(=O)O)c2-c2cc(OC)c(OC)c(OC)c2)cc1,102% (inactive)
12,c1csc(-c2cc(-c3cc(-c4cccs4)[nH]n3)n[nH]2)c1,77.3% (inactive)
13,CSc1ccc(Cl)c(C(=O)Nc2sccc2C(N)=O)c1,-7.28% (active)
14,CCOC(=O)c1ccc(NC2=C(Cl)C(=O)c3nc(C)ccc3C2=O)cc1,-24.6% (active)
15,COc1ccc2c(c1)Oc1nc(N)c(C#N)c(N)c1C2Sc1ccc(SC)cc1 (stereo not given),-40.8% (active)
16,O=c1n(CC2CO2)c(=O)n(CC2CO2)n1CC1CO1 (stereo not given),25.6% (inactive)
17,Cc1cc(=O)oc2cc(Oc3nc(-c4ccccc4)cn4c(-c5ccccc5)cnc34)ccc12,44.2% (inactive)
18,CCN(CC)c1ccc2nc3ccc(N=Nc4ccc(N(C)C)cc4)cc3[n+](-c3ccccc3)c2c1,-65.6% (active)
19,O=C1Nc2cc(Cl)ccc2/C1=C\c1ccc(OCc2ccc([N+](=O)[O-])cc2)cc1,52% (inactive)
20,C=C(C)[C@@H]1CC[C@]2(C(=O)OC)CC[C@]3(C)[C@H](CC[C@@H]4[C@@]5(C)CC/C(=N\OCCC(=NCCC#N)NOCCC#N)C(C)(C)[C@@H]5CC[C@]43C)[C@@H]12,4.41% [100 µM] (active)

row,Structure (SMILES),growth
1,Fc1ccc2[nH]cc(-c3nc(-c4c[nH]c5ccncc45)cs3)c2c1,-65.6% (active)
2,COc1cc(CCC[P+](c2ccccc2)(c2ccccc2)c2ccccc2)c(OC)c2c1OCO2,-25.3% (active)
3,CCn1cc(C(=O)N/N=C/c2cccs2)c(=O)c2cc(F)c(N3CCNC(C)C3)c(F)c21 (stereo not given),55.1% (inactive)
4,COc1ccc(-c2nnc3n(C)c(=O)c4ccccc4n23)cc1N,-6.61% (active)
5,CN(C)c1ccc(N=C2C=CC(=O)c3ccccc32)cc1,65.6% (inactive)
6,CC1CCC(C(C)C)C(NNC(N)=O)C1 (stereo not given),94.9% (inactive)
7,C/C=C(/C)n1cnc2c(Nc3ccccn3)nc(Cl)nc21,93% (inactive)
8,CCN1CCN(Cc2ccc(NC(=O)Nc3nc4ccc(Oc5ccnc(C(=O)NC)c5)cc4s3)cc2C(F)(F)F)CC1,-66.3% (active)
9,CC1(C)CC(O)CCCCCCOc2c(CN)cccc2NC(=O)c2nc(cnc2N)-c2ccc(cc2)S1(=O)=O (stereo not given),6.87% (active)
10,O=C(Nc1cccc(-n2cc(-c3ccncc3)c(-c3ccc(O)c(Cl)c3)n2)c1)c1ccc(Cl)c(Cl)c1,68.9% (inactive)
11,O=C1Nc2ccccc2C12C=C(c1ccccc1)Nc1c2c(-c2ccccc2)nn1-c1ccccc1 (stereo not given),105% (inactive)
12,CNC(=O)c1cc(Oc2cccc3nc(NC(=O)Nc4cc(C(F)(F)F)cc(C(F)(F)F)c4)ccc23)ccn1,32% (inactive)
13,CC(=O)N1N=C(c2cccc(-n3cccc3)c2)CC1c1cccc(F)c1 (stereo not given),90.4% (inactive)
14,CCN(CC)c1ccc2c(c1)OS(=O)(=O)N=C2,111% (inactive)
15,C=CCNCCC#N,98.1% (inactive)
16,Cn1ccnc1C(=O)/C=C/c1ccc(NC(=O)Nc2ccc(Cl)cc2)cc1,43.9% (inactive)
17,COc1ccc(-c2nc3ncccn3c2-c2nnc(-c3ccsc3C)o2)cc1,86.1% (inactive)
18,CCOC(=O)C(C(C)=O)c1nc2sc3cc(Cl)ccc3n2c(=N)c1C#N (stereo not given),4.75% (active)
19,COc1ccc(C(=O)c2sc3nc(-c4ccccc4OC)ccc3c2N)cc1OC,66.9% (inactive)
20,CCN(CC)CCCNC(=O)c1ccc(N)cc1,86.2% (inactive)
